# Measurements from PubChem BioAssay AID1259415 (National Center for Advancing Translational Sciences (NCATS), 2018).
# Out of some 410,000 compounds screened, about 18,000 (4.4%) were called active. Another 7% or so got no clear call; they are omitted. Many of the other results were omitted from the sample, so actives are more common in it than they were. Values without a mark were called inactive. Rule as the data show it: active = activity change below about -60%; inconclusive = no clear call, values can overlap the other calls; inactive = above about -39%.
# Test: qHTS Assay for inhibitors of the human cytomegalovirus (HCMV)
# Details: HFF cells, HCMV-luciferase reporter, 72 h; at 57.5 µM; active compounds read low
# Summary of the method: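 Inhibition of viral replication was scored as loss of reporter luminescence in HFFs infected with HCMV-luciferase (MOI 1 PFU/cell) for 72 h; compounds tested at 2 doses, normalized to buffer and Salinomycin controls.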
# % is scaled to controls: 0 for no effect and ±100 for the full control effect.
row,Structure (SMILES),"activity change, negative = inhibition"
1,COc1ccc(C(=O)Oc2cc(/C=N/NS(=O)(=O)c3ccc(C)cc3)ccc2OC)cc1,-102% (active)
2,O=S(=O)(Nc1ccc2nc(-c3cccc(Cl)c3)oc2c1)c1ccccc1,-36.4%
3,CCOc1ccc(Nc2nc(Cc3nnc(SCC(=O)c4ccc(C)cc4)o3)cs2)cc1,-18.3%
4,Cc1nc(N2CCOCC2)sc1C(=O)NN,0%
5,Cc1ccccc1OCc1ccc(-c2nc(C#N)c(N3CCCCC3)o2)o1,-23.6%
6,CCOC(=O)c1c(S(=O)(=O)N2CCCC(C(=O)NCc3cccc(C)c3)C2)c(C)n(C)c1C (stereo not drawn),-0.309%
7,NNc1cccc(C=Cc2ccccc2)cc1=O,34%
8,CCOC(=O)c1c(N)n(-c2cccc(C)c2C)c2nc3ccccc3nc12,3.84%
9,COc1ccccc1NC(=O)C(=O)c1cc(C)n(-c2ccccc2F)c1C,-34.6%
10,Cc1ccccc1-c1nc2cc(NC(=O)c3cccc(OCCC(C)C)c3)ccc2o1,-15.9%
11,COc1ccc(NC(=O)c2ccco2)cc1NC(=O)COc1ccc(C)c(C)c1,23.1%
12,O=C(O)c1ccc(Nc2nc(-c3ccccc3)c3cc(Br)ccc3n2)cc1,27.8%
13,COc1ccccc1C(c1nnnn1C(C)(C)C)N1CCN(Cc2ccccc2)CC1 (stereo not drawn),-19.3%
14,CCOC(=O)CSc1ccccn1,-102% (active)
15,COC(=O)CC1=NN(c2nc(C)cc(C)n2)C(=O)C1,-72.6% (active)
16,Cc1cccc(N2CCN(C(=O)CCn3c(=O)c4cccn4c4cccnc43)CC2C)c1 (stereo not drawn),15%
17,Cc1cc(C)cc(NC(=S)NCCc2c[nH]c3ccccc23)c1,-73.6% (active)
18,CC(C)(C)NC(=O)CSc1nc(-c2ccc(F)cc2)cc(C(F)(F)F)n1,-8.55%
19,CCOC(=O)C(O)(c1ccc(NC(=O)c2ccco2)c(OC)c1)C(F)(F)F (stereo not drawn),8.29%
20,C#CCN(C[C@@H]1[C@@H](OC(=O)NC2CC2)[C@@H](OC(=O)NC2CC2)Cn2c(=O)ccc(=O)n21)S(=O)(=O)c1ccc(C)cc1,-96.3% (active)
21,O=C(CCN1CCCO1)N1CCCC(N2CCN(c3cccc(C(F)(F)F)c3)CC2)C1 (stereo not drawn),69.3%
22,Cc1ccccc1CSCCNC(=O)C1CCN(S(=O)(=O)Cc2ccccc2)CC1,-4.14%

row,Structure (SMILES),"activity change, negative = inhibition"
1,Cc1cc(C)nc(N2C(=O)CC(Cc3ccccc3)C2=O)n1 (stereo not drawn),-1.22%
2,Cc1ccc(S(=O)(=O)N(Cc2nc(-c3ccc(Cl)cc3)no2)C2CCCCC2)cc1,-16.3%
3,Cc1ccc(C)c(N2CCN(c3ccc4cc(S(=O)(=O)N5CCC(C)CC5)ccc4n3)CC2)c1,19%
4,CCOC(=O)Cn1c(=O)n(-c2ccccc2OC)c2nc(-c3cccc(F)c3)nc(C(N)=O)c21,1.14%
5,O=C(CN1C(=O)c2ccccc2S1(=O)=O)N1CCc2ccccc21,-93.9% (active)
6,COc1ccc(-c2nn3c(=O)cc(CN4CCN(C(=O)c5ccc(OC)c(OC)c5)CC4)nc3s2)cc1,-5.09%
7,Cc1ccc(C(=O)N/C(=C/c2cccs2)C(=O)N2CCCCC2)cc1,-25.9%
8,O=C1OCC2=C1C(c1ccc(Cl)cc1)c1cc3c(cc1O2)OCO3 (stereo not drawn),37.6%
9,COc1ccc(N2CCN(S(=O)(=O)c3cc(Br)cnc3N)CC2)cc1,19.7%
10,O=C1/C(=C/c2ccc(F)cc2)SC(=S)N1CCCC(=O)N1CCCCC1CCO (stereo not drawn),-100% (active)
11,Cc1ccc(OC(=O)CSc2nnc(-c3cccs3)o2)cc1,3.01%
12,COc1ccc(/C=C2/C(=O)N(c3ccccc3)N=C2C)c(OC)c1,67.9%
13,CCCSc1ncc(Cl)c(C(=O)Nc2c(C(=O)Nc3ccccc3)oc3ccccc23)n1,-20.1%
14,COc1cccc(N2CCN(CC(=O)Nc3ccnn3C3CCCC3)CC2)c1,-60.5% (active)
15,O=C(NNC(=O)c1cccc(S(=O)(=O)Nc2ccc(Cl)cc2)c1)c1ccc(=O)[nH]c1,24%
16,CCc1ccc(NC(=O)C(C)OC(=O)/C=C/c2cccc([N+](=O)[O-])c2)cc1 (stereo not drawn),7.98%
17,COC(=O)c1ccc(S(=O)(=O)N2CCC(c3nc4ccccc4o3)CC2)cc1,-36.4%
18,CN(Cc1ccccc1)c1ncnc2onc(-c3ccc(F)cc3)c12,-33.7%
19,CC(C)OP(=O)(OC(C)C)C(Nc1ccccc1)c1cccc([N+](=O)[O-])c1 (stereo not drawn),-30.9%
20,c1ccc2c(-c3nn4nnnc4c4ccccc34)cccc2c1,49.8%
21,CC1(C)OC(=O)C2=C(CC(CCc3ccccc3)OC2c2ccc(Cl)cc2)O1 (stereo not drawn),7.29%
22,CCn1c(C(=O)Nc2cc(Cl)ccc2C)cc2sc(Cl)cc21,-25.2%

row,Structure (SMILES),"activity change, negative = inhibition"
1,CCOc1ccc(CNCCSc2nnnn2C)cc1,-12.8%
2,CCOc1ccc(CN2CCN(CCCc3ccccc3)C(CCO)C2)cc1 (stereo not drawn),37.5%
3,COc1ccccc1-c1nnc(C2CCN(C(=O)c3ccc(Cl)cc3)CC2)o1,-8.12%
4,CCc1ccc(NC(=O)c2cc3c(=O)n(Cc4cccnc4)ccc3nc2C)cc1,-20.1%
5,CCc1ccc(-n2nc(C)c3c(C)cc(=O)n(CC(=O)Nc4ccc(F)cc4C)c32)cc1,5.24%
6,Cc1cccc(C(=O)Nc2ccc(-c3nc4ccccc4s3)c(C)c2)c1,55.1%
7,CCc1ccc(S(=O)(=O)Nc2cc3c(C(=O)OCc4ccccc4)c(C)oc3c3ccccc23)cc1,8.24%
8,CCOC(=O)c1c(NC(=O)COC(=O)c2ccc(S(=O)(=O)C(F)F)cc2)sc(C(=O)N(C)C)c1C,6.79%
9,O=S(=O)(NCC(c1ccco1)N1CCOCC1)c1cc(F)ccc1F (stereo not drawn),10.6%
10,O=C1COCc2ccc(-c3cc4ccccc4o3)cc2N1CC1CC1,-2.65%
11,COc1ccc(Br)cc1CNC(=O)c1cc(=O)[nH]c2ccc(S(=O)(=O)N3CCCC3)cc12,37.6%
12,Fc1ccccc1C(c1nnnn1Cc1ccc2c(c1)OCO2)N1CCN(Cc2ccccc2)CC1 (stereo not drawn),-2.67%
13,CC(C)OCCCNc1ncnc2c1[nH]c1ccc(F)cc12,-79% (active)
14,Oc1cccc(/C=N/Nc2ccc(Cl)nn2)c1O,-95.1% (active)
15,O=C(O)c1ccc(CSc2nc3cccnc3n2Cc2cccc(F)c2)cc1,40.5%
16,COc1ccc2[nH]c3c(c2c1)CCN1C(=O)C(CC(=O)NCc2cccc(C(F)(F)F)c2)C[C@H](C(=O)N2CCOCC2)[C@@]31C (stereo partly drawn),-2.74%
17,Cc1cc(NC(=O)CN2C(=O)NC(CC(C)C)C2=O)no1 (stereo not drawn),3.09%
18,CCC1=Nc2cc(C(=O)NCCCOC(C)C)ccc2Sc2ccc(C)cc21,-62.8% (active)
19,COc1ccc(CCNC(=O)CCCn2c(=O)c3ccccc3n(Cc3ccc(F)cc3Cl)c2=O)cc1OC,12.1%
20,O=C(NCCc1ccccc1)c1ccc2c(c1)N(Cc1ccccc1)C(=O)c1ccccc1S2(=O)=O,3.01%
21,Cc1[nH]c2ccccc2c1C(=O)CN1CCCC(C)C1 (stereo not drawn),64%
22,OCCN1CCN(c2ncnc3c2ncn3[C@H]2CN(Cc3ccco3)C[C@@H](CO)O2)CC1,-21.8%

row,Structure (SMILES),"activity change, negative = inhibition"
1,CC1CCN(c2ccc3c(c2)S(=O)(=O)c2cc(C(=O)O)ccc2C3=O)CC1,22.6%
2,COc1ccc(-c2nn3c(-c4ccc(OC)cc4)nnc3c3ccccc23)cc1,7.26%
3,Cc1ccc(C)c(N2CCN(CCCNC(=O)Nc3ccc(Cl)cc3)CC2)c1,-76.9% (active)
4,COc1cccc(NC(=O)C2CCN(c3cc(C)nc4c(-c5ccc(Cl)cc5)c(C)nn34)CC2)c1,-5.4%
5,CCN(CC(=O)Nc1c(F)cccc1F)C(=O)c1cnc(C)cn1,-12.6%
6,COc1ccc(/C=N/OCc2ccccc2C#N)c(OC)c1,50.3%
7,COc1ccc(CCNS(=O)(=O)c2cccc([N+](=O)[O-])c2)cc1,-2.78%
8,COc1ccc2oc(=O)c(-c3cn4c(n3)sc3cc(OC)ccc34)cc2c1,-16.2%
9,CCn1cc(C(=O)N2CCN(c3cc(Cl)ccc3C)CC2)c(=O)c2cc(S(=O)(=O)N3CCCC3)ccc21,-11.4%
10,COc1ccc(-c2c(C#Cc3ccccc3)c3ccccc3n2C)cc1,-78.4% (active)
11,CCOc1ccccc1CN1CCN(C2CCC2)CC1CCO (stereo not drawn),-93.5% (active)
12,CCOC(=O)c1cnc2c(C)cc(C)cc2c1Nc1ccc(N2CCOCC2)cc1,6.54%
13,COc1ccc(-c2cc(C(F)(F)F)nc(SCC(=O)N(C)Cc3ccccc3)n2)cc1OC,-16.1%
14,CCc1ccc(OCC(=O)N2CCN(CC(=O)Nc3ccccc3Cl)CC2)cc1,11.8%
15,CN(C(=O)CN1CCN(c2cc(-c3ccc(OCc4ccccc4)cc3)ncn2)CC1)c1ccccc1,-71.2% (active)
16,O=C(CSc1nc(=O)n2ccccc2n1)Nc1ccc2c(c1)OCCO2,-0.0406%
17,COc1ccc(N=CN2c3ccccc3-n3cccc3C2CCc2ccccc2)cc1 (stereo not drawn),29.9%
18,CCCN1CCN(CCCNC(=O)Cn2nc(CC)n3c(cc4occc43)c2=O)CC1,35.8%
19,COc1ccc(C2C(=O)N(C3CCCCC3)CC(=O)N2Cc2ccccc2Cl)cc1OC (stereo not drawn),-0.212%
20,O=C(CCc1nc(CN2CCN(S(=O)(=O)c3ccc(F)cc3)CC2)no1)N1CCCCC1,-35.8%
21,Cc1ccc(CNC(=O)Nc2nnc([C@H]3C[C@H](O)[C@@H](CO)O3)s2)cc1,-100% (active)
22,Cn1ncc2c(Nc3cccc4ccccc34)ncnc21,87.3%
